In all, about 48,000 compounds went through this assay and about 13,000 (27%) showed an effect of 50% or more. Some of the results follow.
Test system: Wolbachia pipientis
Experiment: Anti-Wolbachia Cell-Based Screen
Assay type: functional
Parameters: scale not given: in the data most compounds retested in dose-response had high values
Conditions: 5 µM

| SMILES | Percent Effect [%] |
| --- | --- |
| O=C(NCC1CCCN1Cc1ccccc1)NCC1(O)CCC1 (stereo unspecified) | 10.62 |
| CCN1CCNC(=O)C12CCN(S(=O)(=O)c1ccc(OC)cc1)CC2 | 15.65 |
| CCc1cc(N2CCC(F)(F)CC2)n2nc(C)c(C)c2n1 | -3.857 |
| CCn1ncnc1CN1CCC(CNC(=O)c2cccc(C)n2)C1 (stereo unspecified) | 95.93 |
| N#CC1(C(=O)Nc2ccc(OC(F)F)cc2)CCCC1 | -4.632 |
| CC(C)S(=O)(=O)N(C)C(=O)CCc1ccsc1 | -69.32 |
| O=C(NC1CCCC1)c1nc2c(o1)CN(C(=O)CCO)C2 | 3.342 |
| O=C(NC1CCNC1)C1(N2CCCCC2)Cc2ccccc2C1 (stereo unspecified) | 108.7 |
| CCOc1cc(CNC(C)c2ccc(F)cc2)ccn1 (stereo unspecified) | -5.561 |
| CCC(O)C1CCN(C(=O)Nc2nc(-c3ccccc3)ns2)CC1 (stereo unspecified) | -13.79 |
| Cc1cc(=O)n(C)cc1NC(=O)Cc1cc(F)ccc1F | 0.6087 |
| Cc1cccc(C(=O)Nc2ccc(OC3CCN(C)CC3)cc2)c1 | -4.145 |
| CC(C)N1CCCC(C(=O)N2CCN(c3cccc(C(=O)O)c3)CC2)C1 (stereo unspecified) | 107.1 |
| NS(=O)(=O)CCN(CCc1cccc(F)c1)C1CCCC1 | 101.5 |
| COc1cccc(F)c1C(=O)N1C[C@@H](CN(C)CCO)[C@@H](CO)C1 | 0.09463 |
| Cn1nnc2c1CCN(C(=O)C1CCC1)C2COCCN1CCCC1.O=C(O)C(F)(F)F (stereo unspecified) | -13.51 |
| CCOC(=O)CSc1nnc(C(N)CC(C)C)o1.Cl (stereo unspecified) | 98.1 |
| CNC(=O)c1cn[nH]c1C1CCCN1C(=O)c1ccccn1 (stereo unspecified) | 122.3 |
| Cc1nc(NC(=O)C2CCCN(C(N)=O)C2)sc1-c1ccccc1 (stereo unspecified) | 3.163 |
| CCCC(O)CN1CCC(=O)N(CC2CC2)Cc2cc3c(cc21)OCO3 (stereo unspecified) | 71.64 |
| CC(C)c1ncc(CN2C[C@@H](CN3CCC(O)CC3)[C@@H](CO)C2)cn1 | -17.14 |
| Cc1cc(CN2CCN(CC3CC3)[C@@H]3CS(=O)(=O)C[C@@H]32)cc(C)c1O | 22.76 |
| Cc1ccc(NC(=O)c2ccc(=O)n(CC(=O)NC3CCCC3)n2)cc1 | 106.4 |
| O=C(Cc1ccccc1)N1CCC2(CC(=O)N(c3ccsc3)C2)C1 (stereo unspecified) | 4.465 |
| Cc1ccc(C(=O)N2CCN(CCCSCC#N)CC2)cc1F | 105.3 |
| FC(F)(F)c1ccnc(N2CCCC(N3CCOCC3)C2)c1 (stereo unspecified) | 3.517 |

| SMILES | Percent Effect [%] |
| --- | --- |
| Cc1ccccc1N1CCCN(C(=O)CN2C(=O)OC[C@@H]2C(C)C)CC1 | 17.78 |
| CC(C(=O)NS(=O)(=O)Cc1cc(-c2ccccc2)no1)C1CC1 (stereo unspecified) | -15.76 |
| O=C(O)C(F)(F)F.O=C(O)C(F)(F)F.c1ccc(OC[C@]23COC[C@H]2CN(c2ncccn2)C3)nc1 | -14.79 |
| CN(C)CCOCc1nnc2n1CCN(Cc1cccs1)CC2.O=C(O)C(F)(F)F.O=C(O)C(F)(F)F | 101.6 |
| Cc1ccc(-c2cc(-c3nc(CN4CCN(C)CC4)no3)[nH]n2)s1 | -11.14 |
| CCc1nnc2n1CCN(C(=O)C(OC)c1ccccc1)C2 (stereo unspecified) | -1.714 |
| Cc1ccc(NC(C)C(=O)N(C)Cc2cccc(F)c2)cc1C(N)=O (stereo unspecified) | -12.41 |
| CC(C)C(=O)NC1CCCN(C(=O)c2cc(Cl)ccc2O)C1 (stereo unspecified) | 122.5 |
| Cc1cc(C)n(CC2CN(CCc3ccncc3)CCO2)n1 (stereo unspecified) | -8.109 |
| CCOCc1nnc2n1CCN(Cc1c(C)noc1C)CC2.O=C(O)C(F)(F)F | -27.85 |
| Cc1ccc(-c2cc(C(=O)NCCC3=CCCCC3)[nH]n2)o1 | 9.696 |
| CCC(=O)N1CCC2(CCN(Cc3cccc(F)c3)CC2)CC1.O=C(O)C(F)(F)F | -2.197 |
| CN(C)C[C@H]1OC[C@@H]2CCN(C(=O)c3cccn3C)C[C@@H]21.O=C(O)C(F)(F)F | -2.348 |
| Cc1ccc(NC2CCCN(Cc3ccc(Cl)cc3)C2)nn1 (stereo unspecified) | 105.3 |
| Cc1ccc(C)c(-c2[nH]c3ccccc3c2C(=O)O)c1 | 107.7 |
| CC(C)N1CCC(CC(=O)NC(C(=O)O)c2ccc(F)cc2)CC1 (stereo unspecified) | 7.704 |
| CC(=O)N1CCCC1c1cccc(C)c1C (stereo unspecified) | 2.963 |
| CC(C)c1nn(C)c(Cl)c1CNC1CCOc2ccccc21.Cl (stereo unspecified) | -8.066 |
| CNC(=O)[C@H]1C[C@H]2OCC[C@H]2N(Cc2cccc3ccccc23)C1.O=C(O)C(F)(F)F | 25.43 |
| Cc1ccc(CN2C[C@H](N(C)Cc3cncnc3)[C@H]3OCCC[C@H]32)o1 | -12.1 |
| Cc1noc(C)c1CS(=O)(=O)Cc1nc(C2CC2)no1 | -5.953 |
| O=C1CC(c2ccc(F)cc2)c2cnn(C3CCCC3)c2N1 (stereo unspecified) | -2.721 |
| c1ncc(-c2cn(CCSc3cnn[nH]3)nn2)cn1 | -12.65 |
| O=C(NC[C@H]1Cn2c(-c3ccccc3)cnc2CO1)C1CCOCC1 | -9.795 |
| Cc1ccc(CNC2CCCc3c2cnn3C)s1.Cl (stereo unspecified) | 1.48 |
| CC(Cc1cccs1)C(=O)NCc1cccc(N2CCCC2=O)c1 (stereo unspecified) | 1.255 |

| SMILES | Percent Effect [%] |
| --- | --- |
| CS(=O)(=O)c1ccc(CNC(=O)N2CCC(c3ccccc3)CC2)cc1 | -1.969 |
| Cc1ccc(CNC(=O)c2ccc(CNS(C)(=O)=O)o2)cc1F | 2.956 |
| CCN(C(c1cccnc1)c1ccc(F)cc1F)S(C)(=O)=O (stereo unspecified) | -3.142 |
| COCC1CN(C(=O)CNC(C)=O)Cc2ncnn2C1 (stereo unspecified) | 6.87 |
| CC(NC(=O)NCc1ccc(Cl)cc1)c1ccccn1 (stereo unspecified) | 9.197 |
| CCN(CC)C(=O)N1CCN(Cc2cnc(C)nc2)[C@H]2CS(=O)(=O)C[C@H]21 | 94.21 |
| COc1cc(NC(=O)N(C)CC2CC2)ncn1 | -6.401 |
| O=C(NC1CC(F)(F)C1)[C@]12COC[C@H]1CN(Cc1ccsc1)C2 | -6.897 |
| COc1ccccc1OC1CCN(C(=O)c2cnc(C)cc2C)CC1 | -3.522 |
| CC1CN(Cc2cccnc2)CCN1c1ccc2nncn2n1 (stereo unspecified) | 111.3 |
| C1CC(CN2C[C@@H]3C[C@@H](c4nnc(C5CC5)o4)O[C@@H]3C2)C1 | 108.7 |
| CCCc1n[nH]c(C2CN(C(=O)c3cc(F)ccc3OC)CCO2)n1 (stereo unspecified) | -4.099 |
| Cc1cnn(CC2CCCN2C(=O)c2csc(-c3nnc[nH]3)n2)c1 (stereo unspecified) | 136 |
| CC(C)n1nc(Cn2cccn2)c2c1CN(C1CCOCC1)C2.O=C(O)C(F)(F)F | -12.7 |
| CNS(=O)(=O)c1ccccc1N1CCN(C(C)C(=O)OC)CC1 (stereo unspecified) | -10.15 |
| CC(C)c1nccn1C1CCCN(C(=O)c2ccn(C)c(=O)c2)C1 (stereo unspecified) | -3.204 |
| O=C(Cc1cccnc1)N1CCC(OCc2ccccc2)CC1 | 5.712 |
| COc1ccc(CNC2CCN(c3ccccc3)C2)cc1O (stereo unspecified) | 14.8 |
| O=C(c1cc2c([nH]c1=O)CCC2)N1CCCCCC1c1ccncc1 (stereo unspecified) | 23.88 |
| CCN(CC)c1ccc(NC(=O)NC(C)Cn2cccn2)cn1 (stereo unspecified) | -15.96 |
| CC[C@H](C)Nc1nccc(-c2cnc3sc(C)c(C)n3c2=O)n1 | -3.163 |
| CCc1cc(N(C)Cc2ncc[nH]2)nc(N2CCOCC2)n1 | -9.08 |
| CCC(NC(=O)CN(C)Cc1ccc(C)o1)c1ccc(C)cc1 (stereo unspecified) | 3.05 |
| COc1ccc(OC)c(-n2cnnc2C)c1 | -0.7087 |
| NC(=O)NC(=O)CCSCc1coc(-c2ccc(F)cc2)n1 | 75.11 |
| O=C(CCC(=O)N1CCOCC1)NCc1cccnc1-n1cccn1 | 4.294 |

| SMILES | Percent Effect [%] |
| --- | --- |
| COc1c(C(=O)NCc2cccnc2)nnn1Cc1ccc(C)cc1 | 7.937 |
| O=C(CCN1C(=O)CCC1=O)Nc1ccc(Cl)cc1 | 9.29 |
| Cn1cccc1C(=O)NCc1cn2c(n1)CN(C(=O)c1ccsc1)CC2 | 7.383 |
| CCn1nc(C(C)C)cc1C(=O)N1CC(OCc2ccccc2F)C1 | -12.74 |
| O=S(=O)(c1ccccc1)N1CCOC(Cn2ccnc2)C1 (stereo unspecified) | 143.1 |
| CC1=N[C@@]2(CC[C@@H]3CN(S(=O)(=O)CC(C)C)C[C@@H]32)C(=O)N1C | 16.54 |
| O=C(O)C(F)(F)F.O=C(O)C(F)(F)F.c1cncc(OCC2CN(Cc3nccs3)Cc3nccn3C2)c1 (stereo unspecified) | 104 |
| Cc1cc(I)c2c(c1)C(=O)C(CN1CCCC1)(CN1CCCC1)CO2 | 118.1 |
| Cc1noc([C@@H]2C[C@@H]3CCN(CC4CC4)C[C@H]3O2)n1.O=C(O)C(F)(F)F | -0.5641 |
| COc1ccc(-c2ccnc3nc(N4CCCCC4)[nH]c(=O)c23)cc1 | 107.2 |
| CCN(CC)c1ccc(C(=O)N(C)Cc2c(C)noc2C)cn1 | 3.136 |
| Clc1ccccc1-c1nc(CNC2CCc3ncnn3C2)cs1 (stereo unspecified) | -2.283 |
| CCc1nccn1C1CCCN(C(=O)Cc2cn3ccccc3n2)C1 (stereo unspecified) | 11.58 |
| O=C(c1cccnc1Oc1ccccc1)N1CCCn2ncnc21 | 8.828 |
| O=C(N1CCOCC1)N1CCN(c2ccncc2Cl)CC1 | -18.06 |
| CN1CCC2(C=C(C(=O)N3CCCC3)c3ccccc32)CC1.O=C(O)C(F)(F)F | -7.584 |
| CNc1nccnc1C1CN(Cc2ccc(OCC(=O)O)cc2)CCO1 (stereo unspecified) | 142.7 |
| Cc1nc(CN2Cc3nccn3CC(CN3CCOCC3)C2)cs1.O=C(O)C(F)(F)F.O=C(O)C(F)(F)F (stereo unspecified) | -3.569 |
| Cc1cc(C)c(CNC(=O)NCc2nnc3n2CCCC3)c(=O)[nH]1 | -2.933 |
| CNC(=O)c1cccnc1NCCOc1ccccc1 | 11.05 |
| Cc1ccc(-c2n[nH]cc2CNCC2CCc3nnc(C)n3C2)cc1 (stereo unspecified) | -17.97 |
| CC(=O)c1ccc(C(=O)NCC2Cc3ccccc3O2)s1 (stereo unspecified) | -26.22 |
| NC(=O)c1cc(C2CCCN(C(=O)CCc3ccncc3)C2)n[nH]1 (stereo unspecified) | 120 |

— ChEMBL document CHEMBL3988442, “University of Dundee, Small-Polar-MMV Screening Library” (2021)
